Screening results (PubChem BioAssay)
B2AR arrestin: recruits beta-arrestin to the human beta2-adrenergic receptor; P07550; beta-arrestin recruitment to beta2AR, cell-based reporter; Potency, µM (top dose mostly 46.1 µM), most hits filed as activators; hit rate 0.02% among 330,000; AID 492947; also: nearly all actives have a fitted effect of over 65% in size
Target sequence (P07550 whole entry, looked up): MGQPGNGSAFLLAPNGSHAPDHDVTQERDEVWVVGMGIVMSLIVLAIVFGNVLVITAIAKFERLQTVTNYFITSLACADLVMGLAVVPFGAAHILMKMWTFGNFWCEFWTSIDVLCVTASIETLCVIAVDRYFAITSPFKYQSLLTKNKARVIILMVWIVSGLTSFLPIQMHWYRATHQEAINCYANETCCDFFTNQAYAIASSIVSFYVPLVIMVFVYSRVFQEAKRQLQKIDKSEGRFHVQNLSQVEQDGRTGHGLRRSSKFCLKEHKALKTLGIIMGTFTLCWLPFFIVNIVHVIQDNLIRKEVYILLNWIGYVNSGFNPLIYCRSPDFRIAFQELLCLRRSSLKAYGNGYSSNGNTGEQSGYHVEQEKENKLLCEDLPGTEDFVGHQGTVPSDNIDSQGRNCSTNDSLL
IDH1 R132H inh: inhibitors of human mutant IDH1 R132H; O75874; IDH1-R132H enzyme, NADPH consumption, diaphorase/resazurin fluorescence; Potency, µM (top dose mostly 76.6 µM), usual class: inhibitors; hit rate 0.093% among 390,000; AID 602179; also: nearly all actives have a fitted effect of over 65% in size
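IDH1-R132H (0.5 ug/mL) preincubated 30 min with compound, then NADPH (0.016 mM) and alpha-KG (2 mM) added; 80 min at RT, pH 7.5. Remaining NADPH coupled via diaphorase/resazurin to fluorescence (540/590 nm); concentration-response curves normalized to no-enzyme control.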
DRD3 antagonist: antagonists of human D3 dopamine receptor; P35462; D3R cells, DiscoveRx beta-arrestin luminescence, antagonist mode; active compounds read low; max response, negative = inhibition, %; hit rate 2.5% among 360,000; AID 652054; in the data active = max response below about -50%; inconclusive = no clear call, values can overlap the other calls
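Cells expressing the human receptor were seeded at 1500 cells/well, incubated overnight at 37 degrees C in 5% CO2, then exposed to library compounds with dopamine controls for 90 minutes at 37 degrees C before luminescent detection.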
a7 integrin act: activators of alpha7 integrin expression for muscular dystrophy; alpha7betagal myoblasts, beta-gal FDG fluorescence, 48 h; Potency, µM (top dose mostly 38.3 µM), actives largely listed as activators; hit rate 0.064% among 350,000; also: nearly all actives have a fitted effect of over 60% in size
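alpha7betagal+/- myoblasts (passage 13, 250/well) treated 48 h at 37C with compounds at 1:260 dilution of DMSO stock. Lysed, then beta-galactosidase activity read as FDG fluorescence (ex 480/em 540) after 30 min, with pre-read for autofluorescence.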
D3 ag: activates the human D3 dopamine receptor | max activation, % | hit rate 0.58% among 410,000 | D3R DiscoveRx beta-arrestin cells, luminescence, 90 min | AID 652048 | P35462; in the data active = max activation above about 30%
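Agonist-mode cell screen: cells plated at 1500/well and incubated overnight at 37 °C, then exposed to library compounds for 90 min at 37 °C. Detection reagent was added for 30–60 min at room temperature, and luminescence was read.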
Hits are given with their value; . = inactive; ? = inconclusive; / = no result given; [ ] = another dose, or the depositor's remark. In the library only some 2.9% were active in any assay of this set; here they are far more common. Unless noted, calls follow the shape of the dose curve; as a rule, active = well fitted curve in the direction sought with a large enough effect; inconclusive = small, poorly fitted or top-dose-only effect, or another doubt; inactive = no such curve, though single readings can be large; an effect the other way counts as inactive or inconclusive.

SMILES	B2AR arrestin	IDH1 R132H inh	DRD3 antagonist	a7 integrin act	D3 ag
Cc1ccc(C(=O)c2c3ccccc3[n+]([O-])n2[C@@H](C)C(N)=O)cc1	.	.	-64	.	.
CC(C)(C)c1ccc(CN(Cc2ccco2)c2cnc(S(C)(=O)=O)nc2C(=O)Nc2ccc(F)cc2)cc1	/	.	/	/	.
Cn1cccc1-c1cc(C(=O)N/N=C/c2ccc([N+](=O)[O-])cc2)[nH]n1	.	.	.	.	.
CN(CCOc1ccc(F)cc1)Cc1ccccc1	.	.	-69	.	.
S=c1[nH]nc(-c2ccccn2)n1/N=C/c1ccccc1	.	.	-52	.	.
CCS(=O)(=O)c1nc(S(=O)(=O)c2ccc(C)cc2)c(N2CCCC2)s1	.	.	.	?	.
CCOc1ccc(S(=O)(=O)N(C)c2ccc(OCC(=O)NCC3CCCCC3)cc2)cc1	.	.	-79.3	.	.
C[C@H](NCCc1ccc(O)cc1)[C@H](O)c1ccc(O)cc1	.	.	.	/	.
CC1CCC(NC(=O)CCC(=O)N2CC(C)Oc3ccccc32)CC1 (configuration not stated)	.	.	-92	.	.
O=C(C#Cc1ccccc1)c1ccccc1	/	.	-65	.	.
CCOC(=O)c1cc([N+](=O)[O-])cc([N+](=O)[O-])c1Sc1ncnc2nc[nH]c12	/	.	-86	.	.
COC(=O)c1ccccc1NC(=O)NCCc1c(C)nn(C)c1C	/	.	/	/	.
CCc1nc2c(OCC3CCCCC3)cccn2c1N(C)C(=O)c1ccccc1F	/	/	-57	/	.
O=C(CCS(=O)(=O)c1ccc(Br)s1)Nc1cc(C(F)(F)F)cc(C(F)(F)F)c1	/	.	/	/	.
COc1cccc(C(C(=O)NCC2CCCO2)N(C(=O)Cn2nnc3ccccc32)c2ccccc2C(C)=O)c1OC (configuration not stated)	.	.	.	.	.
CCN(c1ccc(C)cc1C)S(=O)(=O)c1nnc(NC(=O)C(C)(C)C)s1	.	.	-74	.	.
O=C(Cn1c(-c2cncs2)nc2ccccc21)NCc1ccccc1	.	.	-84	.	.
C/C(=C(\CCO)SS/C(CCO)=C(\C)N(C=O)Cc1cnc(C)nc1N)N(C=O)Cc1cnc(C)nc1N	/	/	/	/	.
COc1ccc(NC(=O)COC(=O)c2cc(SC)ccc2Cl)c(OC)c1	.	.	.	.	32
O=C1c2ccccc2-c2onc3ccc(Oc4ccccc4)c1c23	?	.	-116	.	.
COc1cc(OC)cc(-c2c(-c3cccs3)c3cc(-c4ccc5cc[nH]c5c4)ccc3n2C)c1	.	.	.	.	.
Cc1ccc(-c2n[nH]c(=S)n2/N=C\c2ccco2)cc1	.	.	.	.	.
Cc1cc(NC(=O)c2ccco2)cc(-c2nc3cc(Cl)ccc3o2)c1O	/	.	/	/	.
O=C(O)c1ccccc1Sc1ccccc1S(=O)(=O)NC1CCCCC1	.	.	.	.	31.7
COc1ccc(CNC(=O)CN2C(=O)c3ccc([N+](=O)[O-])cc3C2=O)cc1	.	.	.	?	31.5
SMILES	B2AR arrestin	IDH1 R132H inh	DRD3 antagonist	a7 integrin act	D3 ag
COc1cccc(-n2c(=O)c3c(C)c(C(=O)N(C)C)sc3n(Cc3ccc(F)cc3Cl)c2=O)c1	/	.	/	/	.
CCCS(=O)(=O)c1nc(S(=O)(=O)c2ccc(C)cc2)c(N2CCN(CC)CC2)s1	.	.	-108.9	.	.
O=C(NNc1ccc(C(F)(F)F)cc1[N+](=O)[O-])c1ccc(NS(=O)(=O)c2ccc(F)cc2)cc1	.	.	-73.0	.	.
Nc1nc(OCc2ccccc2)c2[nH]cnc2n1	/	.	-121	/	.
c1cnc2c(c1)ccc1cccnc12	?	.	-76	.	.
C[C@@H]1CN([C@@H](C)CO)S(=O)(=O)c2ccc(/C=C/c3ccccc3)cc2O[C@@H]1CN(C)Cc1ccc(C(=O)O)cc1	/	.	.	.	37.5
COc1ccc(S(=O)(=O)N(C)c2ccc(C(=O)N3CCOCC3)cc2)cc1	.	.	.	.	.
O=C(CO)[C@@H](O)[C@H](O)[C@@H](O)CO	/	/	/	/	.
Cc1ccc(C2(C)NC(=O)N(CC(=O)Nc3cc(C)on3)C2=O)cc1 (configuration not stated)	.	.	.	.[7.66 µM]	.
O=C(N1CCN(c2ccccc2)CC1)C12CC3CC(CC(C3)C1)C2	.	.	.	.	.
COc1cc(Nc2nnc(C)s2)c(Cl)cc1Cl	.	.	.	.	.
Cc1nnc(N2CCN(c3ccc(Cl)cc3)CC2)c2c1nnn2Cc1ccc(F)cc1	/	.	/	/	.
Cc1nn(-c2ccc(N3CCCCC3)nn2)c(C)c1CCC(=O)Nc1ccc(F)cc1F	/	.	/	/	.
CC(NC(=O)CCNC(=O)c1ccccc1Cl)c1ccc(-n2ccnc2)cc1 (configuration not stated)	.	.	-59	.	.
Cn1c(NCC(O)c2ccccc2)nc2c1c(=O)n(Cc1ccc(Cl)cc1)c(=O)n2C (configuration not stated)	.	.	.	?	.
Cc1[nH]n(-c2ccccc2)c(=O)c1C(c1ccc(O)c([N+](=O)[O-])c1)c1c(C)[nH]n(-c2ccccc2)c1=O	/	.	-91	.	.
CCOC(=O)C1Cc2ccccc2CN1 (configuration not stated)	.	.	-66.4	.	.
COc1ccc(NC(=O)c2cc(-c3cc(F)ccc3OC)n[nH]2)c(C)c1	/	/	-51	/	.
